Screening data deposited in PubChem BioAssay by several laboratories.
aDG glyco act: activators of alpha-DG glycosylation, primary screen, uHTS, Pro5-aDG cells, AlphaScreen | alpha-DG glycosylation AlphaScreen (IIH6); 0% Pro5, 100% B10-LARGE cell signal | activation, % at 10 µM | 0.22% of 360,000 active;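 active = activation of at least 8% versus controls, or a plate z-score of at least 8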;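 note: Pro5 are CHO cells carrying HIG-tagged alpha-DG that lacks glycosylation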
ARNT-TACC3 inh: disruptors of ARNT/TACC3 protein interaction, primary screen, biochemical, AlphaScreen, single concentration | AlphaScreen His-ARNT PAS-B/GST-TACC3 binding, luminescence; TACC3 fragment carries E629A point mutation | inhibition, % at 9.99 µM | 0.66% of 390,000 active | AID 623870, 2012;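 active = mean inhibition of replicates at least 50% and at least half of replicates each reaching 50%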
Vif imaging: HIV Vif self-association inhibitors, primary screen, imaging, HEK293T, single point; HEK293T cells, Vif self-association by quenched fluorescence, 24 h; inhibition, % at 7.49 µM; 0.35% of 340,000 active; AID 602346, 2012; in the data active = inhibition above about 50%, passing the limit was not always enough
Glyco luc inh: increase of ERlucT glycosylation luciferase signal, primary screen, N-linked glycosylation inhibitor project, D54 ERlucT cells, luminescence, set 2; AID 588692, 2011; reporter increase, % at 12.5 µM; 0.23% of 360,000 active; D54 ERlucT glycosylation luciferase reporter, 24 h; percent of 100 nM tunicamycin response;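 active = mean luciferase reporter signal, scaled so untreated is 0 and the glycosylation-blocking control 100, at or above a set limit in every replicate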;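 note: luciferase carries N-glycosylation sites so blocking glycosylation raises the light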
Cardio protect: cardioprotection against H2O2-induced cell death, primary screen, uHTS, H9c2 cells, ATPLite luminescence; AID 588492, 2011; 0.63% of 360,000 active; protection from H2O2 cell death, % at 20 µM; H9c2 cardiomyocytes, H2O2 injury protection, 2 h;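 active = compounds giving at least 50% protection of heart cells from peroxide-induced death in the single-dose screen, raw or plate-pattern-corrected value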
ARNT Alpha ctr-1: AlphaScreen signal interference compounds, dose response, artefact control for ARNT-TACC3 interaction inhibitor project, biochemical, luminescence, cherry-pick; shares compounds with ARNT-TACC3 inh; His-ARNT PASB-GST AlphaScreen artifact counter-screen; AC50, µM (doses to about 68 µM); 50% of 1,200 active; AID 651705, 2012;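 active = every separate test run was called active for a drop in luminescence, with AC50 within twice the top valid dose, actives reach about 71 µM in these data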
ARNT Alpha ctr-2: AlphaScreen signal interference by compounds, dose response, artefact control for ARNT/TACC3 disruptor project, biochemical, dual-tagged ARNT, dry powder; shares compounds with ARNT-TACC3 inh; Dual-tagged His-ARNT PASB-GST AlphaScreen artifact counter-screen; AC50, µM; 70% of 45 active;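 active = luminescence drop, with half-maximal potency fitted within twice the sample's top valid dose, cut at about 70 µM in these data; inactive = the rest, including signal moving the wrong way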
Numbers stand for hits; 0 = inactive; - = no result shown; + = active, no number; ! = not active in a repeat. The list is not random: actives were taken first. Their share in the collection is about 1.7%.

SMILES	aDG glyco act	ARNT-TACC3 inh	Vif imaging	Glyco luc inh	Cardio protect	ARNT Alpha ctr-1	others
COc1ccc(S(=O)(=O)N(C)C[C@H]2OCCCC[C@H](C)Oc3ccc(NS(=O)(=O)c4ccc(C)cc4)cc3C(=O)N([C@@H](C)CO)C[C@H]2C)cc1	-	0	-	-	-	-
COc1ccc(-c2nc3c4ccccc4[nH]c(=O)n3n2)cc1	0	0	0	0	0	-
CC(C)(C)c1ccc(/C=N/N2C(=O)CSC2=S)cc1	0	0	0	0	0	-
FC(F)(F)c1nnc2ccc(N3CCCCCC3)nn12	0	0	0	0	0	-
CCCN(C(=O)Cc1nc(N)n[nH]1)C1(C(=O)Nc2ccccc2C)CCCCC1	0	50	0	0	0	0
c1ccc(-c2nc(-c3ccncc3)n[nH]2)nc1	0	70	0	0	0	23µM	ARNT Alpha ctr-2=5.1
O=C(CN1C(=O)CCC1=O)Nc1nc(-c2ccccn2)cs1	0	59	0	0	52	34µM
C#CCOCCOCCOCCNc1nc(N2CCN(C(=O)[C@H](CCC(=O)O)n3cc([C@@H](N)CCCCN)nn3)CC2)nc(N2CCN(C(=O)[C@H](CCCCN)n3cc([C@@H](N)CC(N)=O)nn3)CC2)n1	0	51	0	0	0	0
C[C@H](CO)N1C[C@H](C)[C@H](CN(C)Cc2cccnc2)Oc2cc(C#CCN(C)C)ccc2S1(=O)=O	-	+	-	-	-	0
CC(C)NC(=O)Nc1ccc2c(c1)CC(=O)N([C@H](C)CO)C[C@@H](C)[C@@H](CN(C)Cc1ccc(Oc3ccccc3)cc1)O2	-	+	-	-	-	71µM
C[C@H]1CCCCO[C@H](CN(C)C(=O)Nc2ccc(F)cc2)[C@@H](C)CN([C@@H](C)CO)C(=O)c2cc(NS(=O)(=O)c3ccc(Cl)cc3)ccc2O1	-	+	-	-	-	0
CCCN(CCC)c1nc(-c2ccccn2)nc2ccccc12	0	60	0	0	0	0
C[C@H](CO)N1C[C@H](C)[C@@H](CN(C)C(=O)Nc2cccc3ccccc23)OCCCC[C@H](C)Oc2ccc(NC(=O)Nc3ccc4c(c3)OCO4)cc2C1=O	-	0	-	-	-	-
O=C(C[C@H]1CC[C@@H]2[C@H](COC[C@H](O)CN2Cc2cc(F)cc(F)c2)O1)NCc1cccc(F)c1	-	0	-	-	-	-
C[C@@H]1CN([C@H](C)CO)C(=O)Cc2cc(NC(=O)Nc3ccc(F)cc3)ccc2O[C@@H]1CN(C)C(=O)NC1CCCCC1	-	0	-	-	-	-
OCCN1CCN(c2ncnc3c2ncn3[C@H]2CN(Cc3ccc(-c4ccccc4)cc3)C[C@@H](CO)O2)CC1	0	-	0	0	0	-
O=C(CC(NCc1ccccn1)C(=O)O)Nc1ccccc1Cl (configuration not stated)	0	51	0	0	0	13µM
NC(=O)c1[nH]cnc1N	0	69!	0	0	0	0
Oc1c(Br)cccc1/C=N/c1ncn[nH]1	0	51	-	0	67	0
C=C(C)CSc1nc2c(c(=O)[nH]c(=O)n2C)n1Cc1ccccc1	0	0	0	0	0	-
COCC#Cc1ccc2c(c1)O[C@H](CN(C)C(=O)C1CCC1)[C@H](C)CN([C@H](C)CO)S2(=O)=O	-	0	-	-	-	-
COc1cccc(/C=N/NC(=O)C(=O)N2CCCCCC2)c1O	0	60	0	0	0	0
CCC(=O)N[C@H]1CC[C@@H](CC(=O)NCc2ccc(OC)cc2)O[C@@H]1CO	-	0	-	-	-	-
CN1CCC(NC(=O)c2cccc(Oc3ccccc3)c2)CC1	0	-	0	0	0	-
COc1ccc(C(=O)Cc2nnc(C)s2)c(OC)c1	0	77	0	0	0	0
C#CCOCCOCCOCCNc1nc(N2CCN(C(=O)Cn3cc(CCCCN)nn3)CC2)nc(N2CCN(C(=O)[C@H](CCCCN)n3cc(CCCC)nn3)CC2)n1	0	32	0	0	0	0
